Measurements taken from PubChem BioAssay AID1159580 (chemical genetic matrix, 2015).
Hit rate of the full screen: of about 5,500 compounds, about 2,000 (36%) were called active. Not shown: some 18% with an inconclusive outcome. Cut-off read from the data, not from the text of the source: active = normalized growth mostly below about 0.91 (no sharp cut-off); inconclusive = no clear call, values can overlap the other calls; inactive = mostly above about 0.92. The list shows a part of the results.

Test: chemical genetic growth profiling, strain panel (AID 1159580);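 note: tested at 20 µM; growth read once vehicle control cultures reached saturation at 30 °C; 1 = growth at the plate median or of vehicle wells; lower values mean less growth of the strain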
Conditions: growth OD

Measured: normalized growth

c1ccc(CC2=NCCN2)cc1
active: S. cerevisiae deletion strains, locus YKL009W, strain mrt4, active compounds read low 0.695 | S. cerevisiae deletion strains, locus YKL068W, active compounds read low 0.837 | S. cerevisiae deletion strains, locus YKL085W, strain MDH1 (second series), active compounds read low 0.836 | S. cerevisiae deletion strains, locus YKL085W, strain MDH1, active compounds read low 0.836 | S. cerevisiae deletion strains, locus YLR102C, strain apc9, active compounds read low 0.897 | S. cerevisiae deletion strains, locus YML124C, strain tub3, active compounds read low 0.904 | S. cerevisiae deletion strains, locus YMR078C, strain ctf18, active compounds read low 0.907 | S. cerevisiae deletion strains, locus YNL250W, strain rad50, active compounds read low 0.822 | S. cerevisiae deletion strains, locus YNL271C, strain bni1, active compounds read low 0.837 | S. cerevisiae deletion strains, locus YNL298W, strain CLA4, active compounds read low 0.79 | S. cerevisiae deletion strains, locus YNL307C, strain MCK1, active compounds read low 0.877 | S. cerevisiae deletion strains, locus YNR052C, strain pop2, active compounds read low 0.911 | S. cerevisiae deletion strains, locus YOL147C, strain pex11, active compounds read low 0.915 | S. cerevisiae deletion strains, locus YOR144C, strain elg1, active compounds read low 0.917 | S. cerevisiae deletion strains, locus YOR316C, strain cot1, active compounds read low 0.919 | S. cerevisiae deletion strains, locus YPR119W, strain clb2, active compounds read low 0.896 | S. cerevisiae deletion strains, locus YPR141C, strain kar3, active compounds read low 0.767 | S. cerevisiae deletion strains, locus YPR163C, strain tif3, active compounds read low 0.885 | S. cerevisiae deletion strains, locus YPR167C, strain met16, active compounds read low 0.906
inactive: S. cerevisiae deletion strains, locus YJR075W, strain HOC1, active compounds read low 1 | S. cerevisiae deletion strains, locus YKL160W, strain elf1, active compounds read low 1.03 | S. cerevisiae deletion strains, locus YKL190W, strain CNB1, active compounds read low 0.998 | S. cerevisiae deletion strains, locus YKR001C, strain vps1, active compounds read low 0.913 | S. cerevisiae deletion strains, locus YKR026C, strain gcn3, active compounds read low 1.03 | S. cerevisiae deletion strains, locus YKR091W, strain srl3, active compounds read low 1.01 | S. cerevisiae deletion strains, locus YLL001W, strain dnm1, active compounds read low 1.01 | S. cerevisiae deletion strains, locus YLL026W, active compounds read low 1.02 | S. cerevisiae deletion strains, locus YLL041C, strain sdh2, active compounds read low 1.01 | S. cerevisiae deletion strains, locus YLR027C, strain aat2, active compounds read low 1.02 | S. cerevisiae deletion strains, locus YLR039C, strain RIC1, active compounds read low 0.931 | S. cerevisiae deletion strains, locus YLR058C, strain SHM2, active compounds read low 0.984 | S. cerevisiae deletion strains, locus YLR113W, strain HOG1, active compounds read low 0.957 | S. cerevisiae deletion strains, locus YLR221C, strain rsa3, active compounds read low 0.997 | S. cerevisiae deletion strains, locus YLR258W, strain gsy2, active compounds read low 1.01 | S. cerevisiae deletion strains, locus YLR262C, strain YPT6 (second series), active compounds read low 1.03 | S. cerevisiae deletion strains, locus YLR262C, strain YPT6, active compounds read low 0.927 | S. cerevisiae deletion strains, locus YLR268W, strain sec22, active compounds read low 0.905 | S. cerevisiae deletion strains, locus YLR320W, strain mms22, active compounds read low 0.989 | S. cerevisiae deletion strains, locus YLR330W, strain CHS5, active compounds read low 0.97 | S. cerevisiae deletion strains, locus YLR342W, strain FKS1 (second series), active compounds read low 1.01 | S. cerevisiae deletion strains, locus YLR342W, strain FKS1, active compounds read low 1.03 | S. cerevisiae deletion strains, locus YLR357W, strain rsc2, active compounds read low 1.03 | S. cerevisiae deletion strains, locus YLR370C, strain arc18, active compounds read low 1.01 | S. cerevisiae deletion strains, locus YLR371W, strain rom2, active compounds read low 0.909 | S. cerevisiae deletion strains, locus YLR384C, strain iki3, active compounds read low 1.03 | S. cerevisiae deletion strains, locus YLR418C, strain cdc73, active compounds read low 1.01 | S. cerevisiae deletion strains, locus YML016C, strain PPZ1, active compounds read low 1.01 | S. cerevisiae deletion strains, locus YML032C, strain rad52, active compounds read low 0.915 | S. cerevisiae deletion strains, locus YML120C, strain ndi1, active compounds read low 1.01 | S. cerevisiae deletion strains, locus YMR058W, strain fet3, active compounds read low 1.03 | S. cerevisiae deletion strains, locus YMR125W, strain sto1, active compounds read low 1.01 | S. cerevisiae deletion strains, locus YMR129W, active compounds read low 1.02 | S. cerevisiae deletion strains, locus YMR205C, strain PFK2, active compounds read low 1 | S. cerevisiae deletion strains, locus YMR223W, strain ubp8, active compounds read low 0.916 | S. cerevisiae deletion strains, locus YMR231W, strain pep5, active compounds read low 1.01 | S. cerevisiae deletion strains, locus YMR263W, strain SAP30, active compounds read low 0.978 | S. cerevisiae deletion strains, locus YMR307W, strain GAS1, active compounds read low 1.03 | S. cerevisiae deletion strains, locus YNL067W, strain RPL9B, active compounds read low 0.957 | S. cerevisiae deletion strains, locus YNL071W, strain lat1, active compounds read low 1.03 | S. cerevisiae deletion strains, locus YNL128W, strain TEP1, active compounds read low 1.01 | S. cerevisiae deletion strains, locus YNL153C, strain GIM3, active compounds read low 0.987 | S. cerevisiae deletion strains, locus YNL183C, strain NPR1, active compounds read low 0.943 | S. cerevisiae deletion strains, locus YNL209W, strain ssb2, active compounds read low 1.02 | S. cerevisiae deletion strains, locus YNL233W, strain BNI4, active compounds read low 0.98 | S. cerevisiae deletion strains, locus YNL248C, strain rpa49, active compounds read low 1.05 | S. cerevisiae deletion strains, locus YNL322C, strain KRE1 (second series), active compounds read low 1.01 | S. cerevisiae deletion strains, locus YNL322C, strain KRE1, active compounds read low 0.987 | S. cerevisiae deletion strains, locus YNR049C, strain mso1, active compounds read low 0.996 | S. cerevisiae deletion strains, locus YOL006C, strain TOP1, active compounds read low 1.09 | S. cerevisiae deletion strains, locus YOL012C, strain htz1 1.4 | S. cerevisiae deletion strains, locus YOR001W, strain rrp6, active compounds read low 1 | S. cerevisiae deletion strains, locus YOR061W, strain CKA2, active compounds read low 0.986 | S. cerevisiae deletion strains, locus YOR069W, strain VPS5, active compounds read low 0.968 | S. cerevisiae deletion strains, locus YOR070C, strain gyp1, active compounds read low 0.998 | S. cerevisiae deletion strains, locus YOR080W, strain dia2, active compounds read low 1.02 | S. cerevisiae deletion strains, locus YOR083W, strain WHI5, active compounds read low 0.976 | S. cerevisiae deletion strains, locus YOR106W, strain vam3, active compounds read low 1.03 | S. cerevisiae deletion strains, locus YOR136W, strain idh2, active compounds read low 0.937 | S. cerevisiae deletion strains, locus YOR184W, strain ser1, active compounds read low 0.899 | S. cerevisiae deletion strains, locus YOR231W, strain MKK1, active compounds read low 0.976 | S. cerevisiae deletion strains, locus YOR265W, strain rbl2, active compounds read low 0.99 | S. cerevisiae deletion strains, locus YOR270C, strain vph1, active compounds read low 1.11 | S. cerevisiae deletion strains, locus YOR290C, strain snf2, active compounds read low 1 | S. cerevisiae deletion strains, locus YPL051W, strain arl3, active compounds read low 0.989 | S. cerevisiae deletion strains, locus YPL055C, strain LGE1, active compounds read low 0.995 | S. cerevisiae deletion strains, locus YPL078C, strain atp4, active compounds read low 1.04 | S. cerevisiae deletion strains, locus YPL106C, strain sse1, active compounds read low 1.02 | S. cerevisiae deletion strains, locus YPL240C, strain hsp82, active compounds read low 1.02 | S. cerevisiae deletion strains, locus YPL241C, strain CIN2, active compounds read low 0.99 | S. cerevisiae deletion strains, locus YPL256C, strain CLN2, active compounds read low 0.941 | S. cerevisiae deletion strains, strain wtn01, active compounds read low 0.917 | S. cerevisiae strains, strain wild type, active compounds read low 1
